Assay outcomes (PubChem BioAssay)
KCNQ2 block: KCNQ2 (rat) channel inhibition. B-score at 10 µM. O88943. actives 1.1% (n = 310,000). CHO-K1 KCNQ2, FluxOR thallium flux, 20 min; stronger effect = lower value. AID 2156;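 active means fluorescence ratio B-score at most minus 3 library SDs, with starting brightness B-score within 2 library SDs, cut at about -5.5 in these data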
KCNQ2 enhance: potentiators of rat KCNQ2 potassium channel | B-score at 10 µM | O88943 | CHO-K1 KCNQ2, FluxOR thallium flux fluorescence; stronger effect = higher value | actives 0.54% (n = 310,000);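 active means fluorescence ratio B-score at least 3 SD of library B-scores, with initial fluorescence B-score within 3 of them, cut at about 5.3 in these data; same plate scores as AID 2156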;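 further: B-score of peak minus minimum over baseline fluorescence ratio after K+ and Tl+ stimulus; positive B-score means potentiation of KCNQ2 with more thallium influx and brighter signal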
Kir21 conf inh: confirmation of mouse Kir2.1 potassium channel inhibitors; Kir2.1-expressing cells, FluxOR thallium flux fluorescence; stronger effect = lower value; Tl flux remaining, % of negative control (stronger effect = lower value), % at 10 µM; shares compounds with KCNQ2 enhance; actives 41% (n = 2,300); AID 2032;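 active means Primary-screen hit whose thallium flux fell at least 3 control SD below untreated wells in both duplicates, with normal baseline fluorescence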;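 further: 0% = blank wells without stimulus and 100% = stimulated no-compound controls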
Target sequence (P35561 whole entry, looked up): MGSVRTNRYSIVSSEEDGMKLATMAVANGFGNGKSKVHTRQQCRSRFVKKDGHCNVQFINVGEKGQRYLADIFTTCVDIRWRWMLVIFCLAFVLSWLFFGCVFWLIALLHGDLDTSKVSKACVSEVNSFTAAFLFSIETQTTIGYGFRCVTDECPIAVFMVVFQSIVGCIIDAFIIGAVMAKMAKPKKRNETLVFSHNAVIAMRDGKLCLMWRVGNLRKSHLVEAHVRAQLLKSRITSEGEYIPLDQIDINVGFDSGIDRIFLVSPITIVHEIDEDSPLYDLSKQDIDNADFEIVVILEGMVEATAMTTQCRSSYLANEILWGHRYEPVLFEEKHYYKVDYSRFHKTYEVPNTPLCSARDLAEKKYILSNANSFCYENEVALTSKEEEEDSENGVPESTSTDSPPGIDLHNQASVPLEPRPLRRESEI
HEK293 Tl flux: counter-screen for Kir2.1 inhibitors: effect in parental HEK293 cells | shares compounds with KCNQ2 enhance | FluxOR thallium flux fluorescence; 0% = unstimulated blank wells | FluxOR signal as % of negative control (100 = no effect), % at 10 µM | actives 19% (n = 2,300) | AID 2105;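 active means dye signal at least 3 control SD above or below untreated wells in both duplicates, raw fluorescence within 3, either direction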;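 further: percent is based on the flux ratio of peak minus minimum fluorescence over baseline F0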
CHO-K1 ctr: parental CHO-K1 activity in KCNQ2 potentiator counter-screen; shares compounds with KCNQ2 enhance; parental CHO-K1 cells, FluxOR thallium flux fluorescence; zero = vehicle mean+3SD, 100% = vehicle-minus-blank window; AID 2282; activity increase over 3SD of controls, % at 10 µM; actives 43% (n = 1,200);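 active means signal rise of at least 3 SD above the untreated control mean, in both duplicate wells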;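 further: counter screen of KCNQ2 potentiator hits so any rise reflects channel-independent effects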
KCNQ1 pot spec: human KCNQ1 counter-target activity of KCNQ2 potentiators; CHO KCNQ1 stable, FluxOR thallium flux fluorescence; beyond 3SD, as % of vehicle-control signal; actives 28% (n = 1,200); activation over 3SD threshold, % at 10 µM; shares compounds with KCNQ2 enhance; AID 2283;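 active means fluorescence ratio rise of at least 3 SD of vehicle wells above their mean, in both replicate wells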;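 further: 0% = vehicle mean plus 3 SD and 100% = vehicle minus unstimulated blank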
KCNQ2 pot conf: rat KCNQ2 channel potentiator confirmation; actives 68% (n = 1,200); CHO-KCNQ2 cells, FluxOR thallium flux fluorescence; AID 2287; shares compounds with KCNQ2 enhance; potentiation, less the hit threshold, % at 10 µM;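 active means fluorescence ratio rising 3 SD or more over the vehicle control mean in both replicates, plus primary screen hit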;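 further: peak minus minimum thallium fluorescence divided by baseline after K/Tl stimulus; 0% = vehicle mean plus 3 SD and 100% = vehicle minus unstimulated blank difference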
Kir21 spec: selectivity of KCNQ2 potentiators: effect on mouse Kir2.1 | AID 2345 | activity over 3SD threshold, % at 10 µM | shares compounds with KCNQ2 enhance | HEK293 Kir2.1, FluxOR thallium flux fluorescence | actives 2% (n = 1,200);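 active means fluorescence ratio rise of at least 3 SD above the vehicle-control mean, seen in both replicates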;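 further: 0% = vehicle mean plus 3 SD and 100% = vehicle minus no-stimulus blank window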
KCNQ2 W236L MoA: potentiates the retigabine-insensitive rat KCNQ2 W236L mutant channel; current increase over 3SD of negative controls (%), stronger effect = higher value, % at 25 µM; CHO KCNQ2-W236L, automated patch clamp current; shares compounds with KCNQ2 enhance; actives 10% (n = 940);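 active means current increase at least 3 SD of the untreated controls above them in both duplicate recordings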
Active calls of the source: *; i = inactive; · = no result given. A selection: hits, their analogues and other compounds. The true share with any hit is near 1.6%.

SMILES	KCNQ2 block	KCNQ2 enhance	Kir21 conf inh	HEK293 Tl flux	others
COc1ccccc1NC(=O)c1cnc(SCC(=O)NCCc2ccccc2)n(C)c1=O	i	·	·	·
COc1ccc(Cn2ccnc2SCC(=O)Nc2ccccc2F)cc1	i	·	·	·
CSCCC(NC(=O)c1ccc(Cl)cc1)C(=O)O (configuration not stated)	i	0.16	·	·
C=CCc1ccc(OCCCNCc2ccccc2)c(OC)c1	i	3.3	42%*	i
COc1ccc(C(=O)c2no[n+]([O-])c2C(=O)c2ccc(OC)cc2)cc1	i	·	·	·
CCOC(=O)C(NC(=O)c1ccccc1)=C1C=C(C)OC(C)=C1	i	6.8*	i	i	CHO-K1 ctr=1.7*;KCNQ1 pot spec=-7;KCNQ2 pot conf=8.7*;Kir21 spec=-32;KCNQ2 W236L MoA=i
COc1cc(S(=O)(=O)N(C)C)ccc1F	i	1.1	·	·
O=C(NCc1ccccc1Cl)c1cnccn1	i	1.2	·	·
COc1ccc(CNC(=O)CN2C(=O)C(C)N(c3ccc(C)cc3)C2=O)cc1 (configuration not stated)	i	·	·	·
COc1cc(C(=O)N(CCN(C)C)CC2CCCN(Cc3ccccc3F)C2)ccc1C (configuration not stated)	i	0.06	·	·
O=C(CN1C(=O)COc2ccc(S(=O)(=O)N3CCCC3)cc21)NC1CC1	i	·	·	·
C=CCn1c(SCC(=O)NCCOC)nc2scc(-c3ccco3)c2c1=O	i	·	·	·
CC1CCC(C(C)C)C(OC(=O)COC(=O)c2ccc(=O)[nH]c2)C1 (configuration not stated)	i	2.4	·	·
CC(C)c1cc2c(c(O)c1O)[C@@]13CCCC(C)(C)C1CC2OC3=O (some centres not stated)	i	·	·	·
COc1ccccc1NC(=O)CN1CCN(c2ccccc2OC)CC1	i	1.5	·	·
CC(C)c1ccc(CCNC(=O)CSC(=S)N2CCCC2)cc1	i	0.36	·	·
Oc1c(Br)cc(Br)cc1/C=N/n1c(-c2ccccc2)n[nH]c1=S	i	11*	i	i	CHO-K1 ctr=12*;KCNQ1 pot spec=-10;KCNQ2 pot conf=11*;Kir21 spec=-42;KCNQ2 W236L MoA=i
CCOc1ccc(OCC)c(NC(=O)CN2CCN(c3cccc(C)c3)CC2)c1	i	1.9	·	·
CCOc1ccc(CN2CCCC(CO)(Cc3ccccc3F)C2)cc1 (configuration not stated)	i	0.61	·	·
CCOc1cccc(CN(C)CC2CCCN(CCc3ccc(Cl)cc3)C2)c1O (configuration not stated)	i	·	48%*	i
O=C(O)c1cccc(NC2=C(Cl)C(=O)c3ccccc3C2=O)c1	-7.6*	-7.6	38%*	i
O=C1CCCN1CCCNS(=O)(=O)c1ccc(F)c(F)c1	i	0.07	·	·
COC(=O)C1=C(C)N(Cc2ccccc2)C(=NCc2ccccc2)N[C@H]1c1cccc(F)c1	i	·	19%*	i
COc1ccc(CC(=O)Nc2ccc(N3CCCC3)c(C)c2)cc1	i	6.8*	34%*	i	CHO-K1 ctr=9.8*;KCNQ1 pot spec=57*;KCNQ2 pot conf=22*;Kir21 spec=-99;KCNQ2 W236L MoA=i
CC[n+]1c(/C=C/c2ccc(N(C)C)cc2)ccc2ccccc21	-9.3*	-9.3	i	i
SMILES	KCNQ2 block	KCNQ2 enhance	Kir21 conf inh	HEK293 Tl flux	others
Cc1ccc(-c2cc(C(=O)Nc3nccs3)c3ccccc3n2)c(C)c1	i	·	·	·
Oc1c(N=Nc2ccccn2)ccc2ccccc12	i	5.9*	i	i	CHO-K1 ctr=91*;KCNQ1 pot spec=-14;KCNQ2 pot conf=28*;Kir21 spec=-39;KCNQ2 W236L MoA=i
CC(C)c1ccc2nc(NC(=O)C3CC3)sc2c1	i	5.6*	i	68%*	CHO-K1 ctr=21*;KCNQ1 pot spec=-8;KCNQ2 pot conf=28*;Kir21 spec=-32;KCNQ2 W236L MoA=27%*
O=C(NNC1=C(C(=O)C(F)(F)F)CCC1)c1cccnc1	i	20*	i	64%*	CHO-K1 ctr=-16;KCNQ1 pot spec=-19;KCNQ2 pot conf=35*;Kir21 spec=-21
COCc1nnc(NC(=O)c2cc(OC)c(OC)cc2[N+](=O)[O-])s1	i	0.93	·	·
CSCc1ccc(C(=O)NC2CC(C)(C)Cc3c2cnn3-c2ccc(F)cc2)o1 (configuration not stated)	i	·	·	·
CSCCC(NC(=O)c1ccco1)c1nc2ccccc2[nH]1 (configuration not stated)	i	0.26	·	·
COc1ccc(CN2CCC(C(=O)c3ccc(Cl)cc3)CC2)cc1	i	0.34	20%*	i
CC(=O)C1=C(S(=O)(=O)c2ccc(C)cc2)CS(=O)(=O)C1	i	17*	i	72%*	CHO-K1 ctr=-8;KCNQ1 pot spec=-4;KCNQ2 pot conf=77*;Kir21 spec=-41;KCNQ2 W236L MoA=76%*
CC(=O)C(Sc1nc(N2CCOCC2)nc(N2CCOCC2)n1)C(=O)Nc1ccccc1 (configuration not stated)	i	6*	i	i	CHO-K1 ctr=10*;KCNQ1 pot spec=-4;KCNQ2 pot conf=12*;Kir21 spec=-27;KCNQ2 W236L MoA=i
CCOc1ccccc1C(=O)OCC(=O)Nc1nnc(-c2ccccc2)o1	i	5.5*	i	145%*	CHO-K1 ctr=23*;KCNQ1 pot spec=-6;KCNQ2 pot conf=14*;Kir21 spec=-17;KCNQ2 W236L MoA=i
COc1ccccc1NC1=C(NC(C)=O)C(=O)c2ccccc2C1=O	i	8*	i	i	CHO-K1 ctr=-27;KCNQ1 pot spec=-27;KCNQ2 pot conf=4.8*;Kir21 spec=-32;KCNQ2 W236L MoA=i
C/C(=N\OCC(=O)Nc1cc(C)cc(C)c1)c1ccc2c(c1)OCCO2	i	·	·	·
COc1ccc(NC(=O)CN(C)C(=O)c2cc(-c3ccccc3)nc3ccccc23)cc1	i	·	·	·
Cc1[nH]c2ccccc2c1N=Nc1ccccc1C(=O)O	i	3.3	·	·
O=C(OCC(=O)N(CCc1ccccc1)Cc1ccccc1)c1cccc(O)c1	i	·	·	·
COc1ccc(C(=O)CC(=O)C(=O)Nc2ccc(Cl)cc2)cc1	i	·	·	·
COCCNC(=O)COc1ccc(Oc2ccccc2)cc1	i	1.4	·	·
CC(C)(C)C(=O)/C=C/Nc1ccccc1O	i	9*	i	71%*	CHO-K1 ctr=-12;KCNQ1 pot spec=78*;KCNQ2 pot conf=59*;Kir21 spec=-14;KCNQ2 W236L MoA=1.6%*
COc1ccc(C(=O)N2c3ccccc3C=CC2C#N)cc1 (configuration not stated)	i	0.44	·	·
CC(C)CC(NC(=O)C1CCC(C)CC1)C(=O)NCc1ccco1 (configuration not stated)	i	·	·	·
NS(=O)(=O)c1ccc(NCc2ccccc2OCc2ccccc2F)cc1	i	3.4	·	·
CCc1ccc(OCC(=O)Nc2ccncc2)c(Br)c1	i	3.2	·	·
